This excerpt belongs to a sample that is enriched for hits.
miR122 inh: miR-122 sensor activation; Huh7 psiCHECK-miR122 Renilla luciferase sensor, 48 h; activation, % at 12.5 µM; hit rate 0.14% among 340,000; AID 623901;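 active = mean activation of 30% or more, with every replicate also reaching 30%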;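 also: 0% = median of neutral control wells and 100% = median of positive control wells; higher luciferase signal means stronger suppression of miR-122 activity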
An asterisk follows results filed as active.

SMILES	miR122 inh
C[C@H]1CN([C@@H](C)CO)C(=O)c2cc(C#Cc3ccccc3F)cnc2O[C@@H]1CN(C)C(=O)C1CCOCC1	-2
CC(C)C#Cc1cnc2c(c1)C(=O)N([C@@H](C)CO)C[C@H](C)[C@H](CN(C)C(=O)c1ccccc1)O2	0
COc1ccc(OC)c(Nc2cc(C)nc3ccc(C)cc23)c1	32*
Cc1ccccc1-c1ccc2c(c1)O[C@@H](CN(C)C(=O)Nc1ccccc1)[C@@H](C)CN([C@@H](C)CO)S2(=O)=O	-4
C[C@@H]1CN([C@@H](C)CO)S(=O)(=O)c2ccc(-c3ccc(C(=O)N(C)C)cc3)cc2O[C@H]1CN(C)C	6
N/C(Cc1cccc2ccccc12)=N\OC(=O)c1ccc2c(c1)OCO2	-103
COc1cccc(NC(=O)N(C)C[C@H]2Oc3cc(C#Cc4ccccc4)ccc3S(=O)(=O)N([C@H](C)CO)C[C@@H]2C)c1	-19
CCCC#Cc1cnc2c(c1)C(=O)N([C@@H](C)CO)C[C@@H](C)[C@@H](CN(C)C(=O)Cc1ccccc1)O2	-2
CC(=O)N1[C@H](CNC(=O)CN(C)C)[C@@H](c2ccc(C3=CCCCC3)cc2)[C@@H]1CO	-292
C[C@H](CO)N1C[C@H](C)[C@@H](CN(C)C(=O)Cc2ccccc2)Oc2cc(C#Cc3ccccc3F)ccc2S1(=O)=O	-18
COc1ccc(NC(=O)N(C)C[C@@H]2Oc3ncc(C4=CCCC4)cc3C(=O)N([C@@H](C)CO)C[C@@H]2C)cc1	2
C/C=C/c1ccc2c(c1)O[C@H](CN(C)C(=O)CC1CC1)[C@@H](C)CN([C@@H](C)CO)S2(=O)=O	-4
C[C@H](CO)N1C[C@H](C)[C@H](CN(C)C(=O)Cc2ccccc2)Oc2ncc(C#CC3(O)CCCC3)cc2C1=O	4
CCCC(=O)Nc1ccc2c(c1)C(=O)N(C)[C@H]1CC[C@@H](CC(=O)NCC(F)(F)F)O[C@H]1CO2	-143
C[C@@H]1CN([C@@H](C)CO)C(=O)c2cc(C#Cc3ccccn3)cnc2O[C@H]1CN(C)C(=O)CCN1CCCCC1	-2
O=C(COc1ccc(S(=O)(=O)NC2CCCCC2)cc1)Nc1ccc2c(c1)OCCO2	-101
CNC(=O)C[C@@H]1CC[C@@H]2[C@@H](COc3ccc(NC(=O)c4ccccc4F)cc3C(=O)N2C)O1	53*
C[C@H](CO)N1C[C@H](C)[C@@H](CN(C)Cc2ccccn2)Oc2cc(-c3cccc(C#N)c3)ccc2S1(=O)=O	-39
O=[N+]([O-])c1ccc(N/N=C/c2ccc[nH]2)cc1	45*
Oc1ccc2ccccc2c1/C=N/Nc1nnc(-c2ncc[nH]2)c2ccccc12	61*
CCCNC(=O)N(C)C[C@@H]1Oc2ncc(C#CCC(C)C)cc2C(=O)N([C@H](C)CO)C[C@H]1C	7
Clc1ccc(CSc2nnc(-c3ccncc3)o2)c(Cl)c1	33*
CCC(=O)N(C)C[C@@H]1Oc2cc(-c3cccc(C#N)c3)ccc2S(=O)(=O)N([C@@H](C)CO)C[C@@H]1C	2
C[C@H]1CN([C@@H](C)CO)S(=O)(=O)c2ccc(-c3ccccc3)cc2O[C@@H]1CN(C)C(=O)CC1CC1	-33
C[C@H]1CN([C@@H](C)CO)C(=O)c2cc(-c3cccnc3)cnc2O[C@@H]1CN(C)C(=O)Nc1ccc(F)cc1	9
SMILES	miR122 inh
COc1ccc(-c2c(C(C)=O)c(C)nc3sc4c(c23)NC(c2ccccc2)NC4=O)cc1 (stereo unspecified)	36*
C[C@@H]1CN([C@H](C)CO)S(=O)(=O)c2ccc(-c3cncnc3)cc2O[C@@H]1CN(C)Cc1ccccc1	-3
C[n+]1c2cc(N)ccc2cc2ccc(N)cc21	76*
CCCC(=O)Nc1ccc2c(c1)C(=O)N(C)C[C@@H](OC)[C@H](C)CN[C@@H](C)CO2	-1
CCCC#Cc1ccc2c(c1)O[C@H](CN(C)S(C)(=O)=O)[C@H](C)CN([C@H](C)CO)S2(=O)=O	-16
Cc1ccc(S(=O)(=O)N(C)C[C@@H]2Oc3cc(-c4cccc(F)c4)ccc3S(=O)(=O)N([C@@H](C)CO)C[C@H]2C)cc1	9
COc1ccc(C(=O)N[C@H](C(=O)Nc2nc3ccccc3[nH]2)C(C)C)cc1	-117
C[C@@H]1CCCCO[C@@H](CN(C)CC2CCCCC2)[C@@H](C)CN([C@@H](C)CO)C(=O)c2cc(NC(=O)Nc3cccc4ccccc34)ccc2O1	31*
C[C@@H]1CN([C@H](C)CO)C(=O)c2cc(Br)cnc2O[C@H]1CN(C)C(=O)c1cccnc1	-1
CCCC#Cc1cnc2c(c1)C(=O)N([C@H](C)CO)C[C@H](C)[C@H](CN(C)C(=O)C1CC1)O2	-12
C[C@H]1CN([C@@H](C)CO)C(=O)c2cccc(NC(=O)NC3CCCCC3)c2O[C@@H]1CN(C)Cc1ccc(C(F)(F)F)cc1	-121
COc1ccc(-c2cnc3c(c2)C(=O)N([C@H](C)CO)C[C@H](C)[C@@H](CN(C)C(=O)Cc2ccccc2)O3)cc1	-9
CC(C)CC#Cc1cnc2c(c1)C(=O)N([C@@H](C)CO)C[C@@H](C)[C@H](CN(C)C(=O)Cc1ccccc1)O2	6
C[C@H](CO)N1C[C@H](C)[C@@H](CN(C)Cc2cncnc2)Oc2cc(C#CC3CCCC3)ccc2S1(=O)=O	-95
O=C(N/N=C/c1sc2ccccc2c1O)c1ccccc1	41*
C[C@H]1CN([C@@H](C)CO)C(=O)c2cc(C#CC3(O)CCCC3)cnc2O[C@H]1CN(C)Cc1cncnc1	-4
CC(=O)Nc1ccc(S(=O)(=O)Nc2cccc(-c3nc4ccccc4o3)c2)cc1	-138
C[C@@H]1CN([C@H](C)CO)C(=O)c2cc(C#CC3(O)CCCC3)cnc2O[C@H]1CN(C)C(=O)C1CCCCC1	-4
COCC(=O)Nc1ccc2c(c1)OC[C@@H](C)N(C(C)=O)C[C@@H](C)[C@@H](OC)CN(C)C2=O	-2
C[C@H]1CN([C@@H](C)CO)C(=O)c2cc(C#CC(C)(C)O)cnc2O[C@@H]1CN(C)C(=O)C1CC1	-2
COc1ccccc1-c1ccc2c(c1)O[C@H](CN(C)S(=O)(=O)c1ccc(C)cc1)[C@H](C)CN([C@H](C)CO)S2(=O)=O	-55
CC(=O)N(C[C@@H]1N[C@@H](CO)[C@H]1c1ccc(-c2ccccc2)cc1)C(C)C	67*
CC(C(=O)OCC(=O)Nc1ncc(Cl)cc1Cl)N1C(=O)c2ccccc2C1=O (stereo unspecified)	36*
CC(C)CC#Cc1cnc2c(c1)C(=O)N([C@H](C)CO)C[C@@H](C)[C@H](CN(C)CC1CCOCC1)O2	-3
Cc1cccc(NS(=O)(=O)c2cccc(C(=O)N3CCCCCCC3)c2)c1	-163
CCCNC(=O)N(C)C[C@H]1Oc2cc(-c3ccccc3)ccc2S(=O)(=O)N([C@@H](C)CO)C[C@H]1C	-6
c1cnc(N2CCN(Cc3c[nH]c4ccccc34)CC2)nc1	38*
C[C@H](CO)N1C[C@H](C)[C@H](CN(C)C(=O)Nc2cccc3ccccc23)Oc2ncc(-c3cc4ccccc4o3)cc2C1=O	3
CCCNC(=O)N(C)C[C@@H]1Oc2ncc(-c3ccc(C(=O)N(C)C)cc3)cc2C(=O)N([C@@H](C)CO)C[C@@H]1C	1
